About 83,000 compounds went through this panel and 20% of them were active in at least one assay; those are over-represented in the sample as a whole.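 Single-concentration screen, 48 h exposure, 96-well plates. Endpoint: percent growth. Below 10 = active.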 Unmarked numbers belong to inactive results. Calls of active or inactive are those of the source.

Among the test systems are SK-MEL-2 melanoma; EKVX NSCLC; SN12C renal; UO-31 renal; TK-10 renal; ACHN renal; CAKI-1 renal; A498 renal; CCRF-CEM leukemia; SR leukemia; RPMI-8226 leukemia; OVCAR-8 ovarian; OVCAR-5 ovarian; OVCAR-4 ovarian; SK-OV-3 ovarian; IGROV1 ovarian; OVCAR-3 ovarian; HS 578T breast; NCI/ADR-RES ovarian.
What all share (assay): NCI-60 one-dose screen, 48 h (100 = growth as untreated, 0 = no growth, -100 = all killed)
Holding throughout (settings): 10 µM unless noted

On to `C=C1C(=O)O[C@H]2[C@H]1CC/C(CNC(=O)/C=C/c1ccc(Cl)cc1Cl)=C\CC[C@@]1(C)O[C@@H]21`, for which the growth in the test with SK-MEL-2 melanoma is -13.8% (active); in the test on EKVX NSCLC, -35.8% (active); with SN12C renal, -43.4% (active); in the test on UO-31 renal it was -90.2% (active); in the test on TK-10 renal, -88.8% (active); with ACHN renal, -79.9% (active). Besides, the growth was -31.2% (active) in the test with CAKI-1 renal; -3.46% (active) in the test on A498 renal; -30.7% (active) in the test on CCRF-CEM leukemia; -28.8% (active) in the test on SR leukemia; -33.1% (active) in the test with RPMI-8226 leukemia; -28.7% (active) with OVCAR-8 ovarian. Also, the growth in the test on OVCAR-5 ovarian was -31.9% (active); in the test on OVCAR-4 ovarian, -52.7% (active); with SK-OV-3 ovarian, 20.3%; in the test with IGROV1 ovarian it was -32.7% (active); in the test with OVCAR-3 ovarian, -100% (active); in the test with HS 578T breast, -4.31% (active). Also, the growth in the test on NCI/ADR-RES ovarian was 2.07% (active).
For `O=C(NCCNc1cc(-c2cn(-c3ccccc3)nc2-c2cccc(O)c2)ccn1)Nc1ccccc1`, the growth in the test with SK-MEL-2 melanoma was 86.4%; in the test on EKVX NSCLC, 71.4%; with SN12C renal it was 77.4%; with UO-31 renal, 58.6%; in the test on TK-10 renal, 124%; with ACHN renal, 88.5%. In addition, the growth in the test with CAKI-1 renal was 80.1%; in the test with A498 renal, 80.8%; with CCRF-CEM leukemia it was 79.3%; in the test with SR leukemia, 2.22% (active); in the test on RPMI-8226 leukemia, 60.1%; in the test on OVCAR-8 ovarian, 74.3%. The growth in the test on OVCAR-5 ovarian is 92.4%; in the test on OVCAR-4 ovarian, 70.1%; in the test on SK-OV-3 ovarian it was 65.1%; in the test on IGROV1 ovarian, 67%; in the test with OVCAR-3 ovarian, 82.3%; in the test with HS 578T breast, 50.5%. In the test with NCI/ADR-RES ovarian, the growth is 75.4%.
As to `O=C(Nc1ccccc1)Nc1cccc(Oc2nnc(Cl)c3ccccc23)c1`, the growth is 9.53% (active) in the test with SK-MEL-2 melanoma; 30% with EKVX NSCLC; 53.7% in the test with SN12C renal; 34.9% with UO-31 renal; 25.3% in the test with TK-10 renal; 33.9% in the test on ACHN renal. Besides, the growth is 84.4% with CAKI-1 renal; 49.2% with A498 renal; 47.6% with CCRF-CEM leukemia; 18% with SR leukemia; 35.1% in the test with RPMI-8226 leukemia; 15.5% with OVCAR-8 ovarian. The growth in the test on OVCAR-5 ovarian is 86.3%; in the test with OVCAR-4 ovarian, 0.217% (active); in the test with SK-OV-3 ovarian it was -0.5% (active); in the test on IGROV1 ovarian, 37.2%; with OVCAR-3 ovarian, 25.4%; in the test with HS 578T breast, 1.19% (active). Also, in the test with NCI/ADR-RES ovarian, the growth was 16.9%.
On to `COc1ccc(N2CCN(c3nc(-c4cc(OC)c(OC)c(OC)c4)nc4ccccc34)CC2)cc1`, for which the growth in the test on SK-MEL-2 melanoma was 93.6%; in the test on EKVX NSCLC it was 85%; in the test with SN12C renal it was 90.1%; in the test with UO-31 renal, 69.9%; in the test with TK-10 renal, 113%; in the test on ACHN renal it was 90.6%. Further, the growth in the test on CAKI-1 renal is 84.1%; in the test on A498 renal it was 79.5%; in the test with CCRF-CEM leukemia, 91.3%; in the test with SR leukemia, 42.6%; in the test on RPMI-8226 leukemia it was 54.8%; in the test on OVCAR-8 ovarian, 71.1%. The growth in the test on OVCAR-5 ovarian is 93.5%; with OVCAR-4 ovarian, 88%; with SK-OV-3 ovarian it was 91.4%; in the test on IGROV1 ovarian, 97%; with OVCAR-3 ovarian it was 94.6%; in the test with HS 578T breast, 65.2%. In the test on NCI/ADR-RES ovarian, the growth was 65.3%.
`COc1ccc2cc(-c3cc(OC)c(OC)c(OC)c3)c(=O)oc2c1`: the growth was 62.3% in the test with SK-MEL-2 melanoma; 54.1% in the test with EKVX NSCLC; 92.7% with SN12C renal; 87.7% with UO-31 renal; 85.8% in the test on TK-10 renal; 90.1% in the test on ACHN renal. Moreover, the growth was 79.3% in the test with CAKI-1 renal; 53% in the test with A498 renal; 74.6% in the test on CCRF-CEM leukemia; 26.8% in the test on SR leukemia; 83.6% in the test on RPMI-8226 leukemia; 82.8% in the test on OVCAR-8 ovarian. Besides, the growth in the test on OVCAR-5 ovarian is 94.2%; in the test on OVCAR-4 ovarian, 79.9%; with SK-OV-3 ovarian, 72%; with IGROV1 ovarian, 82.3%; with OVCAR-3 ovarian, 81.8%; with HS 578T breast, 75.5%. In addition, the growth with NCI/ADR-RES ovarian was 49%.
Consider `CCN(CC)Cc1cccc(C(=O)OC)c1`, for which the growth was 100% in the test with SK-MEL-2 melanoma; 95.7% with EKVX NSCLC; 105% with SN12C renal; 103% with UO-31 renal; 92.5% in the test on TK-10 renal; 96.6% in the test with ACHN renal. Moreover, the growth in the test with CAKI-1 renal is 97.2%; in the test on A498 renal, 115%; in the test with CCRF-CEM leukemia, 76.3%; in the test with SR leukemia it was 95%; in the test on RPMI-8226 leukemia, 91.8%; with OVCAR-8 ovarian it was 99.6%. Besides, the growth in the test on OVCAR-5 ovarian was 94.1%; in the test on OVCAR-4 ovarian, 101%; in the test with SK-OV-3 ovarian, 89.4%; in the test on IGROV1 ovarian, 102%; in the test with OVCAR-3 ovarian, 111%; with HS 578T breast, 109%. Moreover, in the test with NCI/ADR-RES ovarian, the growth is 102%.
In the case of `COc1cccc(-c2nn(-c3ccccc3)cc2-c2ccnc(NCCCNC(=O)c3ccccc3)c2)c1`, the growth was 63.6% in the test with SK-MEL-2 melanoma; 55.8% in the test with EKVX NSCLC; 67.2% in the test with SN12C renal; 39.3% in the test on UO-31 renal; 60.7% in the test on TK-10 renal; 69% in the test with ACHN renal. Further, the growth is 67.3% in the test on CAKI-1 renal; 59.4% in the test on A498 renal; 27.7% in the test with CCRF-CEM leukemia; -19.8% (active) with SR leukemia; 27.9% in the test on RPMI-8226 leukemia; 38% with OVCAR-8 ovarian. The growth in the test on OVCAR-5 ovarian was 92.7%; in the test on OVCAR-4 ovarian, 43.1%; in the test on SK-OV-3 ovarian, 41.7%; in the test with IGROV1 ovarian, 67.1%; in the test on OVCAR-3 ovarian, 51.2%; in the test with HS 578T breast, 51.3%. Moreover, in the test on NCI/ADR-RES ovarian, the growth is 27.1%.
Turning to `COc1cc2ncn3c(=O)c4c5c(sc4nc3c2cc1OC)CCCC5`, the growth in the test with SK-MEL-2 melanoma is 91.4%; in the test on EKVX NSCLC it was 83.2%; with SN12C renal it was 109%; in the test with UO-31 renal, 95.7%; in the test on TK-10 renal, 140%; in the test on ACHN renal, 103%. The growth in the test with CAKI-1 renal is 92.5%; in the test with A498 renal, 112%; in the test on CCRF-CEM leukemia, 137%; in the test with SR leukemia, 134%; in the test with RPMI-8226 leukemia, 105%; with OVCAR-8 ovarian, 107%. For the same compound, the growth in the test with OVCAR-5 ovarian was 98.8%; in the test with OVCAR-4 ovarian, 92.7%; with SK-OV-3 ovarian, 97.5%; in the test with IGROV1 ovarian, 98.8%; in the test with OVCAR-3 ovarian, 100%; in the test with HS 578T breast, 94.7%. The growth in the test with NCI/ADR-RES ovarian was 96%.
